The values that follow come from article PMC11062922 (Nature Chemical Biology, 2023).

Holding throughout (design): species or system human, MV4-11 + K-562 + COLO205 + SK-N-BE2 + OVCAR-8
For one experiment, the system named is CDKL5. Conditions: read-out: apparent Kd; compound concentrations:100 nM and 1000 nM (sheet 'Samples'); n = 1.
The next experiment concerns NLK. Particulars: read-out: apparent Kd, n = 1.
Another experiment concerns ACAD8. Conditions: read-out: apparent Kd, n = 1.
The test system of the next experiment is DDR2. Conditions: read-out: apparent Kd, n = 1.
In another experiment the test system is JAK2. Particulars: read-out: apparent Kd; compound concentrations:100 nM and 1000 nM (sheet 'Samples'); n = 1.
The test system of a further experiment is FN3KRP. Particulars: read-out: apparent Kd, n = 1.
Another experiment concerns MAP2K5. Particulars: read-out: apparent Kd; compound concentrations: 100 nM and 1000 nM (sheet 'Samples'), CATDS: 9.4548103744077197E-2; n = 1.
In the next experiment the test system is AKT1. Particulars: read-out: apparent Kd, n = 1.
The subject of another experiment is RIOK2. Particulars: read-out: apparent Kd, n = 1.
The next experiment concerns CDK16. Particulars: read-out: apparent Kd, n = 1.
For the next experiment, the system named is FLT4. Conditions: read-out: apparent Kd, n = 1.
A further experiment has as its system CDK17. Conditions: read-out: apparent Kd, n = 1.
The next experiment has as its system BMPR1B. Particulars: read-out: apparent Kd; compound concentrations: 100 nM and 1000 nM (sheet 'Samples'), CATDS: 9.3434375492385105E-2; n = 1.
The next experiment deals with EPHB1. Conditions: read-out: apparent Kd; compound concentrations:100 nM and 1000 nM (sheet 'Samples'); n = 1.
The mark [1] stands for this setting: compound concentrations:100 nM and 1000 nM (sheet 'Samples').

Like-named read-outs stand apart in the source and are kept apart here.

Regarding `CC(=O)c1c(-c2ccncc2)[nH]c(-c2ccncc2)c1C` [GW493036X], the potency estimated from few doses in the experiment with CDKL5 is 1.67 µM.

With `COc1ccc(C2=C(Nc3cccc(O)c3)C(=O)NC2=O)cc1` [SB-390766], the potency estimated from few doses with NLK (setting [1]) was 2.21 µM.

With `Cc1ccc(-n2nc(C(C)(C)C)cc2NC(=O)Nc2ccc(OCCN3CCOCC3)cc2)cc1` [BIRB0876BS], the potency estimated from few doses in the experiment on ACAD8 (setting [1]) was 2.1 µM; with DDR2 (setting [1]), 1.14 µM; in the experiment on JAK2, 0.748 µM.

Consider `NC(=O)c1sc(-n2cnc3ccc(C(F)(F)F)cc32)cc1OCc1ccccc1Br` [GW853606X], for which the potency estimated from few doses in the experiment on JAK2 was 0.419 µM.

For the molecule `Cc1ccc(C(=O)NC2CC2)cc1-c1ccc2[nH]ncc2c1` [GW820759X], the potency estimated from few doses with FN3KRP (compound concentrations: 100 nM and 1000 nM (sheet 'Samples'), CATDS: 0.34838904093032003) was 1.06 µM.

In the case of `COc1ccc(-c2nn3ncccc3c2-c2ccnc(Nc3ccc4c(c3)OCCO4)n2)cc1` [GW827106X], the potency estimated from few doses in the experiment on DDR2 (compound concentrations: 100 nM and 1000 nM (sheet 'Samples'), CATDS: 4.9498926543833199E-2) is 1.52 µM; with NLK (compound concentrations: 100 nM and 1000 nM (sheet 'Samples'), CATDS: 4.4703419918465902E-2) it was 1.99 µM.

On to `Cc1ccc(CC(=O)N2CCc3cc(-c4cn(C)c5ncnc(N)c45)ccc32)cc1` [GSK2634758A], for which the potency estimated from few doses in the experiment with FN3KRP (compound concentrations: 100 nM and 1000 nM (sheet 'Samples'), CATDS: 0.17784341210851801) was 1.24 µM.

For the molecule `Cc1ccc(NC(=O)Nc2ccccc2)cc1-c1ccc(C(=O)Nc2ccncc2)cc1` [GSK1398471A], the potency estimated from few doses is 2.18 µM in the experiment on ACAD8 (compound concentrations: 100 nM and 1000 nM (sheet 'Samples'), CATDS: 9.6825044114723993E-2); 2.35 µM in the experiment with MAP2K5.

Regarding `Cc1ccc(NC(=O)c2ccc(Cl)cc2)cc1-c1ccc(C(=O)Nc2ccncc2)cc1` [GSK1398467A], the potency estimated from few doses with FN3KRP (compound concentrations: 100 nM and 1000 nM (sheet 'Samples'), CATDS: 0.20437737337719999) was 1.18 µM.

Regarding `Nc1c(C(=O)c2ccccc2)cnn1-c1ccc(F)cc1` [RO1151246-000], the potency estimated from few doses in the experiment on ACAD8 (setting [1]) was 1.76 µM; in the experiment on AKT1 (setting [1]) it was 1.46 µM; in the experiment with CDKL5 it was 0.997 µM; in the experiment with RIOK2 (setting [1]) it was 1.7 µM.

With `Cn1cc(C2=C(c3cn(CCCCCO)c4ccccc34)C(=O)NC2=O)c2ccccc21` [RO0318053-000], the potency estimated from few doses in the experiment on FN3KRP (compound concentrations: 100 nM and 1000 nM (sheet 'Samples'), CATDS: 0.23703756302713999) is 0.0699 µM.

`Cn1cc(C2=C(c3ccccc3[N+](=O)[O-])C(=O)NC2=O)c2ccccc21` [RO0317753-000]: the potency estimated from few doses in the experiment with CDK16 (compound concentrations: 100 nM and 1000 nM (sheet 'Samples'), CATDS: 7.8370889513180206E-2) is 1.34 µM; in the experiment with FN3KRP (compound concentrations: 100 nM and 1000 nM (sheet 'Samples'), CATDS: 8.17359273490917E-2), 1.13 µM.

Turning to `CCS(=O)(=O)c1ccc(OC)c(Nc2ncc(-c3cccc(F)c3)o2)c1` [GW621970X_KCGS], the results for the potency estimated from few doses in the experiment on ACAD8 (setting [1]) and in the experiment on FLT4 (setting [1]) were 2.33 µM and 0.574 µM, respectively.

For the molecule `COc1ccc(S(=O)(=O)NC2CCN(c3cc(C)nc(Nc4cccc(C#N)c4)n3)CC2)cc1.O=C(O)C(F)(F)F` [GSK1653539A], the potency estimated from few doses in the experiment with FN3KRP (compound concentrations: 100 nM and 1000 nM (sheet 'Samples'), CATDS: 0.40384988174316899) was 0.91 µM.

With `COc1ccc(C2=C(c3cn(C)c4ccccc34)C(=O)NC2=O)cc1OC` [RO3206363-000], the potency estimated from few doses in the experiment on AKT1 (compound concentrations: 100 nM and 1000 nM (sheet 'Samples'), CATDS: 7.5592220710657507E-2) is 0.18 µM; with FLT4 (compound concentrations: 100 nM and 1000 nM (sheet 'Samples'), CATDS: 3.2229986541726797E-2) it was 1.77 µM.

As to `Fc1cccc(COc2ccc(Nc3ncncc3C#Cc3ccccc3)cc2Cl)c1` [GW651576X], the potency estimated from few doses in the experiment with ACAD8 (compound concentrations: 100 nM and 1000 nM (sheet 'Samples'), CATDS: 5.0604868868818903E-2) was 1.74 µM; in the experiment on AKT1 (compound concentrations: 100 nM and 1000 nM (sheet 'Samples'), CATDS: 4.6282631455897803E-2), 2.13 µM; with CDK17 (compound concentrations: 100 nM and 1000 nM (sheet 'Samples'), CATDS: 4.4959210496165199E-2), 2.29 µM; in the experiment on RIOK2 (compound concentrations: 100 nM and 1000 nM (sheet 'Samples'), CATDS: 5.4268483350181501E-2), 1.51 µM.

On to `COc1cc(F)c(F)c(F)c1C(=O)c1cnc(NC2CCN(S(C)(=O)=O)CC2)nc1N` [RO4600703-000], for which the figures for the potency estimated from few doses with CDK16 (setting [1]), in the experiment on CDK17 (setting [1]) and in the experiment on FN3KRP (setting [1]) were 0.051 µM, 0.0773 µM and 0.549 µM, respectively.

`Clc1ccc(-c2nn3ncccc3c2-c2ccnc(Nc3ccccc3)n2)cc1` [GW829055X]: the potency estimated from few doses with ACAD8 (compound concentrations: 100 nM and 1000 nM (sheet 'Samples'), CATDS: 3.9352617982793499E-2) was 1.22 µM; with AKT1 (compound concentrations: 100 nM and 1000 nM (sheet 'Samples'), CATDS: 3.4502228955022099E-2), 1.67 µM; in the experiment with BMPR1B, 0.264 µM; with CDK17 (compound concentrations: 100 nM and 1000 nM (sheet 'Samples'), CATDS: 3.0637739748937999E-2), 2.34 µM; with RIOK2 (compound concentrations: 100 nM and 1000 nM (sheet 'Samples'), CATDS: 3.5482707178261498E-2) it was 1.56 µM.

In the case of `COc1ccccc1C(=O)c1cnc(NC2CCN(S(C)(=O)=O)CC2)nc1N` [RO4514610-000], the potency estimated from few doses in the experiment on CDK16 (setting [1]) is 0.721 µM; with CDK17 (setting [1]), 0.732 µM.

With `NS(=O)(=O)c1cccc(-c2ccc3nccc(-c4cccc(S(N)(=O)=O)c4)c3c2)c1` [GW867253X], the potency estimated from few doses in the experiment on ACAD8 (compound concentrations: 100 nM and 1000 nM (sheet 'Samples'), CATDS: 0.48469015722886899) was 2.11 µM.

For the molecule `COc1ccc(Nc2nccc(N3CCC(NC(=O)Nc4cccc(OC)c4)C3)n2)cc1` (stereo not shown) [GSK1379742A], the potency estimated from few doses in the experiment on ACAD8 (compound concentrations: 100 nM and 1000 nM (sheet 'Samples'), CATDS: 0.11167502777980801) was 2.09 µM.

For the molecule `CC(=O)Nc1ccc2c(C3=C(c4cn(C)c5ccccc45)C(=O)NC3=O)cn(C)c2c1` [RO0317596-000], in the experiment on FN3KRP (compound concentrations: 100 nM and 1000 nM (sheet 'Samples'), CATDS: 0.121909442798699), the potency estimated from few doses was 1.25 µM.

`Cn1cc(C2=C(c3cccc([N+](=O)[O-])c3)C(=O)NC2=O)c2ccccc21` [RO0317474-000]: in the experiment with FN3KRP (compound concentrations: 100 nM and 1000 nM (sheet 'Samples'), CATDS: 0.16649901321048899), the potency estimated from few doses was 1.07 µM.

`COc1ccc(COc2ccc(Cc3cnc(N)nc3N)cc2OC)cc1` [GW632580X]: the potency estimated from few doses in the experiment on ACAD8 (setting [1]) is 1.64 µM.

Regarding `CS(=O)(=O)c1ccc(-c2nc3n(c2-c2ccncc2)CCC3)cc1` [SKF-105942], the potency estimated from few doses in the experiment on ACAD8 (compound concentrations: 100 nM and 1000 nM (sheet 'Samples'), CATDS: 0.13672361229607899) was 1.4 µM.

For `Fc1ccc(-c2ncn(C3CCNCC3)c2-c2ccnc(Oc3ccc4c(c3)OCO4)n2)cc1` [SB-250715], the potency estimated from few doses was 1.57 µM in the experiment with ACAD8 (setting [1]), 2.33 µM with AKT1 (setting [1]), 2.36 µM in the experiment with CDK16 (setting [1]) and 1.92 µM in the experiment with RIOK2 (setting [1]).

On to `COc1cc(N2CCN(C(C)C)CC2)ccc1Nc1nc(Nc2cccc(F)c2C(=O)O)c2cc[nH]c2n1` [GSK1819799A], for which the potency estimated from few doses is 1.94 µM with AKT1 (compound concentrations: 100 nM and 1000 nM (sheet 'Samples'), CATDS: 4.312239107291E-2); 2.17 µM with CDK17 (compound concentrations: 100 nM and 1000 nM (sheet 'Samples'), CATDS: 4.1653075396407099E-2).

In the case of `Cl.Oc1ccc2ncnc(Nc3ccc(OCc4ccccc4)cc3)c2c1` [GI262866A], the potency estimated from few doses in the experiment on FN3KRP (setting [1]) is 0.762 µM.

In the case of `NC(=O)c1cccnc1COc1cc(-c2ccc(N3CCOCC3)nc2)cc2ncccc12` [BI01125081], the potency estimated from few doses in the experiment with ACAD8 (setting [1]) is 1.93 µM; in the experiment on DDR2 (setting [1]), 2.24 µM; in the experiment with EPHB1 it was 0.738 µM.

In the case of `COc1cccc(C2=C(c3cn(C)c4c(C)cccc34)C(=O)NC2=O)c1` [RO3301012-000], the potency estimated from few doses in the experiment on FN3KRP (compound concentrations: 100 nM and 1000 nM (sheet 'Samples'), CATDS: 0.113294190935364) is 1.3 µM.

In the case of `Cl.Fc1cccc(COc2ccc(Nc3ncnc4cc(-c5ccc[nH]5)sc34)cc2Cl)c1` [GW693881A], in the experiment on FN3KRP (compound concentrations: 100 nM and 1000 nM (sheet 'Samples'), CATDS: 0.20216809637719099), the potency estimated from few doses was 0.791 µM.

For `Nc1ncnc2c1ncn2-c1cccc(F)c1` [SKF-97560], the potency estimated from few doses in the experiment with NLK (compound concentrations: 100 nM and 1000 nM (sheet 'Samples'), CATDS: 0.113621067973222) is 0.0949 µM.
